Data on 45 compounds can be found in PubChem BioAssay AID743449 (Broad Institute, 2014).

Among all 9,900 compounds or so, about 90 (0.9%) were called active. Not shown: some 2% with an inconclusive outcome. This is one part of a sample in which actives are shown more often than they occur. Values without a mark were called inactive.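 How the source made its calls: active means mean normalized replicate activity at least 50 and at least half of replicates each reaching 50; inconclusive means only one of the two criteria met; inactive means neither criterion met.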

The test in a line: reduction of CTGF mRNA in DLD1 cells – DLD1 colon cancer cells, RT-qPCR, single point, primary screen (AID 743449).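 Further: 0% = neutral control wells and 100% = dasatinib control wells; higher means stronger suppression of CTGF expression like dasatinib.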 The conditions noted are these: 24 h, at 12.5 µM, active compounds read high.
As for `O=C(Nc1ccc(F)cc1)N1CC(=O)N2[C@H](C1)[C@@H](c1ccc(-c3cccc(F)c3)cc1)[C@@H]2CO`, the inhibition was -72.3%.
In the case of `N#Cc1cccc(-c2ccc3c(c2)[C@H]2[C@H](CCN2S(=O)(=O)c2ccc(F)cc2)[C@H](CO)N3)c1` it was 20.1%; in that of `C[C@H](CO)N1C[C@H](C)[C@@H](CN(C)Cc2ccc(Oc3ccccc3)cc2)OCc2ccccc2-c2ccccc2C1=O`, -10.6%; in that of `CCS(=O)(=O)Nc1ccc2c(c1)C(=O)N(C)C[C@H](OC)[C@H](C)CN(C(=O)c1ccc3c(c1)OCO3)[C@@H](C)CO2`, -9.16%.
In the case of `CC(C)(C)[S@@](=O)N1Cc2cc(C(=O)NCc3ccccn3)nc(-c3cccc(-c4ccccc4F)c3)c2[C@H]1CCO` it was -29.9%; in that of `C[C@@H]1CN([C@@H](C)CO)C(=O)c2cccc(NC(=O)c3nc4ccccc4s3)c2O[C@H]1CN(C)C(=O)Nc1ccc2c(c1)OCO2`, 52.6% (active).
Turning to `C[C@@H]1CN([C@H](C)CO)C(=O)CCCn2nncc2CO[C@@H]1CN(C)C(=O)c1cc(-c2ccccc2)on1`, the inhibition was 66% (active).
For `C[C@@H]1CN([C@H](C)CO)C(=O)Cc2cc(N(C)C)ccc2O[C@H]1CN(C)Cc1ccc(-c2ccccc2)cc1`, the inhibition is -24.6%.
In the case of `COCC(=O)N1[C@H](CO)[C@H](c2ccc(C#CC(C)C)cc2)[C@@H]1CNC(C)=O` it was 26.8%; in that of `CC(=O)N1CCCCN2[C@H](CO)[C@H](c3ccc(-c4ccccc4)cc3)[C@H]2C1`, 9.46%; in that of `CO[C@H]1CC[C@@H]2CCOc3ccc(C#N)cc3C(=O)N(C)C[C@@H](c3ccccc3)CC(=O)N(C)C[C@@H]1O2`, -39.9%.
For the compound `CO[C@@H](CN(C)S(=O)(=O)c1ccc(F)cc1)[C@H](C)CN(Cc1ccccc1Cl)[C@H](C)CO`, the inhibition was -18%.
For the compound `CC(C)[C@@H]1CC=CC[C@@H](C)Oc2ccccc2C(=O)N(C)[C@H](Cc2ccccc2)C(=O)N1` (mixture of isomers), the inhibition is 38.9%.
For `CCS(=O)(=O)Nc1ccc2c(c1)C(=O)N(C)[C@H]1CC[C@H](CC(=O)N3CCN(C)CC3)O[C@H]1CO2`, the inhibition was 51.4% (active).
For the compound `Cc1ccc(S(=O)(=O)N2CC[C@H]3[C@H](CO)Nc4ccc(-c5cccc(C(=O)N(C)C)c5)cc4[C@H]32)cc1`, the inhibition was 56.9% (active).
For the compound `O=C(C[C@H]1C[C@@H]2c3cc(NC(=O)C4CCOCC4)ccc3O[C@@H]2[C@@H](CO)O1)NCCN1CCCCC1`, the inhibition is 23.7%.
In the case of `Cc1ccc(S(=O)(=O)Nc2ccc3c(c2)CC(=O)N([C@@H](C)CO)C[C@H](C)[C@@H](CN(C)S(=O)(=O)c2ccccc2)O3)cc1`, the inhibition was -31.9%.
For `COc1cccc(-c2ccc([C@H]3[C@@H](CO)N(C(=O)Cc4ccncc4)[C@H]3C#N)cc2)c1`, the inhibition was -2.53%.
Regarding `O=C(c1cccc(F)c1)N1CCCCN2[C@H](CO)[C@@H](c3ccc(C#CC4(O)CCCC4)cc3)[C@@H]2C1`, the inhibition is -4.53%.
In the case of `C[C@H]1CN([C@@H](C)CO)C(=O)CCCn2nncc2CO[C@H]1CN(C)C(=O)Nc1ccc2c(c1)OCCO2` it was -11.1%.
As to `C[C@H]1CN([C@@H](C)CO)C(=O)c2ccccc2-c2ccccc2CO[C@H]1CN(C)Cc1ccc2c(c1)OCCN2C`, the inhibition is -29.2%.
On to `C[C@@H]1CN([C@@H](C)CO)C(=O)c2cccc(NC(=O)c3nc4ccccc4s3)c2O[C@@H]1CN(C)C(=O)Nc1ccc2c(c1)OCO2`, for which the inhibition was 13.9%.
For `Cc1ccc(S(=O)(=O)Nc2ccc3c(c2)CC(=O)N([C@H](C)CO)C[C@@H](C)[C@H](CN(C)S(=O)(=O)c2ccccc2)O3)cc1`, the inhibition was -17.2%.
In the case of `CC(C)[C@@H]1CC=CC[C@H](C)Oc2ccccc2C(=O)N(C)[C@@H](Cc2ccccc2)C(=O)N1` (mixture of isomers), the inhibition is 15.6%.
In the case of `COc1ccc(NC(=O)N(C)C[C@H]2Oc3c(NC(=O)CCCCCC(=O)Nc4ccccc4N)cccc3C(=O)N([C@@H](C)CO)C[C@@H]2C)cc1` it was 30.8%.
Turning to `Cc1noc(C)c1S(=O)(=O)N(C)C[C@H]1OCCCC[C@@H](C)Oc2ccc(NC(=O)CCC(F)(F)F)cc2C(=O)N([C@@H](C)CO)C[C@H]1C`, the inhibition is -10.5%.
In the case of `CC(=O)N1C[C@@H]2N[C@H](C1)C2c1ccc(-c2ccccc2)cc1` (some centres undefined) it was -22.3%; in that of `O=C(NCc1cccc(F)c1)[C@H]1[C@H](CO)[C@H]2Cn3c(ccc(-c4ccncc4)c3=O)[C@@H]1N2CC1CC1`, -29.8%; in that of `CN1C(=O)c2cc(NS(=O)(=O)c3ccccc3F)ccc2OC[C@@H]2O[C@@H](CC(=O)NC3Cc4ccccc4C3)CC[C@@H]21`, 108% (active).
Take `C[C@H](CO)N1C[C@H](C)[C@H](CN(C)Cc2ccc(Oc3ccccc3)cc2)OCc2ccccc2-c2ccccc2C1=O`: the inhibition is 59% (active).
With `CO[C@@H](CN(C)S(=O)(=O)c1ccc(C)cc1)[C@@H](C)CN([C@@H](C)CO)S(=O)(=O)c1cccc(Cl)c1`, the inhibition is 38.7%.
For the compound `CCC(=O)N(CC(C)C)C[C@@H]1[C@@H](c2ccccc2)[C@H](CO)N1C(=O)C1CCC1`, the inhibition is 3.26%.
Consider `COc1ccc(S(=O)(=O)Nc2ccc3c(c2)C(=O)N([C@@H](C)CO)C[C@H](C)[C@@H](CN(C)S(=O)(=O)c2ccc(Cl)cc2)OCCCC[C@@H](C)O3)cc1`, for which the inhibition was 50.6% (active).
As for `C[C@H](CO)N1C[C@H](C)[C@H](CN(C)C(=O)Nc2ccc(C(F)(F)F)cc2)Oc2c(NC(=O)c3ccc(-c4nccs4)cc3)cccc2C1=O`, the inhibition was -20.1%.
As for `CO[C@@H]1CN(C)C(=O)c2ccc(NS(=O)(=O)c3ccc(C)cc3)cc2OC[C@H](C)N(C)C[C@@H]1C`, the inhibition is -16.4%.
In the case of `O=C(CC1CC1)N1CC(=O)N2[C@H](CO)[C@@H](c3ccc(C#Cc4cccc(F)c4)cc3)[C@H]2C1` it was 50.5% (active); in that of `Cc1cccc(-c2ccc([C@@H]3[C@@H](CO)N4CCCCN(S(=O)(=O)c5ccccc5F)C[C@@H]34)cc2)c1`, 63.6% (active); in that of `C[C@@H]1CN([C@@H](C)CO)C(=O)c2cc(NC(=O)Nc3cccc4ccccc34)ccc2O[C@@H](C)CCCCO[C@@H]1CN(C)Cc1ccc(C(F)(F)F)cc1`, -20.9%.
Regarding `O=C(CC1CC1)N1CC(=O)N2[C@H](CO)[C@@H](c3ccc(/C=C/c4ccccc4)cc3)[C@@H]2C1`, the inhibition was 24.1%.
In the case of `O=C(C[C@H]1CC[C@@H](NC(=O)c2cccnc2)[C@@H](CO)O1)NCc1ccc(Cl)c(Cl)c1` it was 26.4%; in that of `O=C(c1cccc(F)c1)N1CCCCN2[C@H](CO)[C@H](c3ccc(C#CC4(O)CCCC4)cc3)[C@@H]2C1`, 58.8% (active).
Turning to `O=C(C[C@@H]1C=C[C@@H](NC(=O)c2ccncc2)[C@H](CO)O1)NCC1CC1`, the inhibition is 15.8%.
Turning to `COc1cccc(C#Cc2ccc3c(c2)O[C@@H](CN(C)C(=O)CN2CCOCC2)[C@@H](C)CN([C@H](C)CO)S3(=O)=O)c1`, the inhibition is 8.35%.
On to `Cc1noc(C)c1S(=O)(=O)N(C)C[C@H]1OCc2ccccc2-c2ccccc2C(=O)N([C@H](C)CO)C[C@H]1C`, for which the inhibition is -25.8%.
`CO[C@H](CN(C)S(=O)(=O)c1ccc(C)cc1)[C@H](C)CN([C@H](C)CO)S(=O)(=O)c1cccc(Cl)c1`: the inhibition was 16.6%.

By inhibition is commonly meant the relative decrease from the control value, in per cent.
